Data taken from the supplement of paper PMC4466140.

These binders were tested against CaNbp2 (assay: SPOT peptide array binding signal intensity (averaged, normalized) (arbitrary units (background-subtracted, floor 0; scale differs between SH3 domains)); higher = stronger binding of the SH3 domain to the peptide).
Outline: (§1)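 Binding signal refers to normalized, background-subtracted spot intensity averaged over replicates, expressed in arbitrary units that differ between domains. GST-fused SH3 domains from four yeast species were incubated at 10 μg/ml overnight at 4°C on cellulose membranes of synthetic 15-mer peptides with cysteines replaced by serines. Bound protein was detected with anti-GST antibody, an HRP anti-mouse secondary and luminol, and quantified with Genespotter.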
RKNRAPPQRPRFNRE was tested, and the “SPOT peptide array binding signal intensity” value was 1020.

These binders were tested against CaRvs167 in the same assay as above.
Outline: as §1
RKNRAPPQRPRFNRE was tested, and the “SPOT peptide array binding signal intensity” value was 26.5.

The binders below were run against CaRvs167-3 in the same assay as above.
Outline: as §1
In the case of RKNRAPPQRPRFNRE, the “SPOT peptide array binding signal intensity” value is reported as 28.5.

The binders below were run against CaSho1 in the same assay as above.
Outline: as §1
In the case of RKNRAPPQRPRFNRE, the “SPOT peptide array binding signal intensity” value is reported as 117.

Each binder was assayed against CaSla1-D1-D2 in the same assay as above.
Outline: as §1
For RKNRAPPQRPRFNRE, the “SPOT peptide array binding signal intensity” value was 752.

Each binder was assayed against CaSla1-D3 in the same assay as above.
Outline: as §1
For RKNRAPPQRPRFNRE, the “SPOT peptide array binding signal intensity” value was 15.

These binders were tested against ScAbp1 in the same assay as above.
Outline: as §1
In the case of RKNRAPPQRPRFNRE, the “SPOT peptide array binding signal intensity” value is reported as 369.

What follows are binders tested against ScBbc1 in the same assay as above.
Outline: as §1
For RKNRAPPQRPRFNRE, the “SPOT peptide array binding signal intensity” value was 290.

Each binder was assayed against ScBem1-D1 in the same assay as above.
Outline: as §1
RKNRAPPQRPRFNRE was tested, and the “SPOT peptide array binding signal intensity” value was 112.

The binders below were run against ScBzz1-D1 in the same assay as above.
Outline: as §1
RKNRAPPQRPRFNRE was tested, and the “SPOT peptide array binding signal intensity” value was 46.

Each binder was assayed against ScBzz1-D2 in the same assay as above.
Outline: as §1
RKNRAPPQRPRFNRE was tested, and the “SPOT peptide array binding signal intensity” value was 26.

What follows are binders tested against ScCyk3 in the same assay as above.
Outline: as §1
With RKNRAPPQRPRFNRE the “SPOT peptide array binding signal intensity” value was 88.

Each binder was assayed against ScFus1 in the same assay as above.
Outline: as §1
With RKNRAPPQRPRFNRE the “SPOT peptide array binding signal intensity” value was 209.

Each binder was assayed against ScHof1 in the same assay as above.
Outline: as §1
RKNRAPPQRPRFNRE was tested, and the “SPOT peptide array binding signal intensity” value was 2.5.

The binders below were run against ScHse1 in the same assay as above.
Outline: as §1
With RKNRAPPQRPRFNRE the “SPOT peptide array binding signal intensity” value was 761.

These binders were tested against ScLsb1 in the same assay as above.
Outline: as §1
RKNRAPPQRPRFNRE was tested, and the “SPOT peptide array binding signal intensity” value was 162.

The binders below were run against ScLsb2 in the same assay as above.
Outline: as §1
RKNRAPPQRPRFNRE was tested, and the “SPOT peptide array binding signal intensity” value was 196.

What follows are binders tested against ScLsb3 in the same assay as above.
Outline: as §1
In the case of RKNRAPPQRPRFNRE, the “SPOT peptide array binding signal intensity” value is reported as 622.

Each binder was assayed against ScLsb4 in the same assay as above.
Outline: as §1
RKNRAPPQRPRFNRE was tested, and the “SPOT peptide array binding signal intensity” value was 34.5.

Each binder was assayed against ScMyo3 in the same assay as above.
Outline: as §1
For RKNRAPPQRPRFNRE, the “SPOT peptide array binding signal intensity” value was 8.5.

The binders below were run against ScMyo5 in the same assay as above.
Outline: as §1
In the case of RKNRAPPQRPRFNRE, the “SPOT peptide array binding signal intensity” value is reported as 10.

The binders below were run against ScNbp2 in the same assay as above.
Outline: as §1
For RKNRAPPQRPRFNRE, the “SPOT peptide array binding signal intensity” value was 4060.

These binders were tested against ScPex13 in the same assay as above.
Outline: as §1
RKNRAPPQRPRFNRE was tested, and the “SPOT peptide array binding signal intensity” value was 128.

These binders were tested against ScRvs167 in the same assay as above.
Outline: as §1
With RKNRAPPQRPRFNRE the “SPOT peptide array binding signal intensity” value was 192.

Each binder was assayed against ScSho1 in the same assay as above.
Outline: as §1
In the case of RKNRAPPQRPRFNRE, the “SPOT peptide array binding signal intensity” value is reported as 979.

These binders were tested against ScSla1-D1-D2 in the same assay as above.
Outline: as §1
In the case of RKNRAPPQRPRFNRE, the “SPOT peptide array binding signal intensity” value is reported as 1390.

Each binder was assayed against ScSla1-D3 in the same assay as above.
Outline: as §1
With RKNRAPPQRPRFNRE the “SPOT peptide array binding signal intensity” value was 30.2.

Each binder was assayed against SpAbp1-D1 in the same assay as above.
Outline: as §1
RKNRAPPQRPRFNRE was tested, and the “SPOT peptide array binding signal intensity” value was 634.

Each binder was assayed against SpBbc1 in the same assay as above.
Outline: as §1
For RKNRAPPQRPRFNRE, the “SPOT peptide array binding signal intensity” value was 25.5.

What follows are binders tested against SpBzz1-D1 in the same assay as above.
Outline: as §1
For RKNRAPPQRPRFNRE, the “SPOT peptide array binding signal intensity” value was 707.

The binders below were run against SpBzz1-D2 in the same assay as above.
Outline: as §1
For RKNRAPPQRPRFNRE, the “SPOT peptide array binding signal intensity” value was 23.

The binders below were run against SpCyk3 in the same assay as above.
Outline: as §1
RKNRAPPQRPRFNRE was tested, and the “SPOT peptide array binding signal intensity” value was 9.5.

What follows are binders tested against SpHof1 in the same assay as above.
Outline: as §1
With RKNRAPPQRPRFNRE the “SPOT peptide array binding signal intensity” value was 200.

Each binder was assayed against SpHof1-2 in the same assay as above.
Outline: as §1
With RKNRAPPQRPRFNRE the “SPOT peptide array binding signal intensity” value was 13.5.

Each binder was assayed against SpHof1-3 in the same assay as above.
Outline: as §1
RKNRAPPQRPRFNRE was tested, and the “SPOT peptide array binding signal intensity” value was 286.

What follows are binders tested against SpHse1 in the same assay as above.
Outline: as §1
In the case of RKNRAPPQRPRFNRE, the “SPOT peptide array binding signal intensity” value is reported as 253.

The binders below were run against SpLsb1 in the same assay as above.
Outline: as §1
With RKNRAPPQRPRFNRE the “SPOT peptide array binding signal intensity” value was 190.

What follows are binders tested against SpLsb4 in the same assay as above.
Outline: as §1
RKNRAPPQRPRFNRE was tested, and the “SPOT peptide array binding signal intensity” value was 707.

These binders were tested against SpMyo1 in the same assay as above.
Outline: as §1
For RKNRAPPQRPRFNRE, the “SPOT peptide array binding signal intensity” value was 14.

The binders below were run against SpNbp2 in the same assay as above.
Outline: as §1
With RKNRAPPQRPRFNRE the “SPOT peptide array binding signal intensity” value was 307.

Each binder was assayed against SpPex13 in the same assay as above.
Outline: as §1
For RKNRAPPQRPRFNRE, the “SPOT peptide array binding signal intensity” value was 32.

The binders below were run against SpRvs167 in the same assay as above.
Outline: as §1
RKNRAPPQRPRFNRE was tested, and the “SPOT peptide array binding signal intensity” value was 67.8.

The binders below were run against SpSla1-D1-D2 in the same assay as above.
Outline: as §1
For RKNRAPPQRPRFNRE, the “SPOT peptide array binding signal intensity” value was 48.

What follows are binders tested against SpSla1-D3 in the same assay as above.
Outline: as §1
In the case of RKNRAPPQRPRFNRE, the “SPOT peptide array binding signal intensity” value is reported as 7.
